aSyn UTR act: Activators via SNCA 5'UTR binding, MLPCN; alpha-synuclein 5'UTR reporter, activators screen; activity score, % (tested at 7.5 µM), hits read low; 7.1% of 300,000 active; in the data active means activity score below about -60%
Each line names hits and unclear results; the compound was inactive in the other large screens. Only a sample is shown.

CC1CCCN(C(=O)CSc2nnc(-c3cccs3)o2)C1 (configuration not stated)	aSyn UTR act -78.9
O=c1c2ccccc2nc2ccc(N3CCOCC3)nn12	aSyn UTR act -85
Cc1ccc2nc(-c3ccccn3)c(NC3CCCC3)n2c1	aSyn UTR act -165.4
Cc1cccc(N=Nc2cn[nH]c2-c2ccco2)c1	aSyn UTR act -124.5
Cc1ccc(-c2ccc(SCC(=O)NCC3CCCO3)nn2)cc1 (configuration not stated)	aSyn UTR act -85
Cc1cc(C(=O)Nc2nc3ccc(S(C)(=O)=O)cc3s2)c(C)o1	aSyn UTR act -108
O=C(C1=C[C@@H](c2csc3ccccc23)C[C@@H](OCc2ccc(CO)cc2)O1)N1CCN(Cc2ccc3c(c2)OCO3)CC1	none
N#Cc1ccc(N2CCc3ccccc3C2)c([N+](=O)[O-])c1	none
COc1ccc(NC(=O)c2oc3ccccc3c2NC(=O)C2CCCO2)cc1OC (configuration not stated)	aSyn UTR act -116.0
O=C(Nc1cc(Br)ccc1O)c1cc(-c2cccs2)on1	aSyn UTR act -147
Cc1nonc1C1CCCN1C(=O)c1cc(COc2ccc(F)cc2F)on1 (configuration not stated)	aSyn UTR act -126
O=C(Nc1nnc(Cc2ccccc2)s1)c1cccs1	aSyn UTR act -128
CCOC(=O)c1sc(NC(=S)NC(=O)c2ccccc2)nc1C	aSyn UTR act -216.3
COc1cc([C@@H]2c3cc4c(cc3[C@@H](NC3CCN(Cc5ccccc5)CC3)[C@H]3COC(=O)[C@H]23)OCO4)cc(OC)c1O	none
CC(C)(C)C(=O)Nc1sc(-c2ccccc2)cc1C(=O)O	aSyn UTR act -87
O=C(NCc1ccco1)C(=O)c1c[nH]c2ccccc12	aSyn UTR act -79
COc1cc(/C=C(/C(=O)c2cccs2)c2nc3ccccc3[nH]2)cc(OC)c1O	aSyn UTR act -224.4
CSc1cccc(NC(=S)N2CCC(c3ccccc3)C2)c1 (configuration not stated)	aSyn UTR act -76
O=C(CC(=O)c1ccccc1O)c1ccc(F)cc1	aSyn UTR act -74.8
O=C(CCSc1ccccc1)Nc1ccccc1Br	aSyn UTR act -91
O=C(CSc1nccn1-c1ncc(C(F)(F)F)cc1Cl)c1ccc(Cl)cc1	aSyn UTR act -127
O=C1CC(c2ccc3c(c2)OCCO3)Oc2ccc([N+](=O)[O-])cc21 (configuration not stated)	aSyn UTR act -163
Cc1ccccc1Nc1nn2c(=O)c3ccccc3nc2s1	aSyn UTR act -155
COc1ccc(NC(=O)c2cc(Br)c(Br)s2)cn1	aSyn UTR act -69
Cc1ccc(NC(=O)C2CC2c2ccccc2)c([N+](=O)[O-])c1 (configuration not stated)	aSyn UTR act -88
COc1ccc2nc(NC(=O)c3cc(C)oc3C)sc2c1	aSyn UTR act -140
COc1ccc(-c2nnc(SCc3ccccc3)n2N)cc1	aSyn UTR act -142.4
Cc1ccc(-c2noc(CCCc3ccccc3)n2)cc1	aSyn UTR act -77
Fc1ccc(OCc2nc(-c3ccc(Br)o3)no2)c(F)c1	aSyn UTR act -77
C=CCn1c(SCC(=O)Nc2ccc(F)cc2F)nnc1-c1cnccn1	aSyn UTR act -107
COc1ccc(/C=C2\C(=O)NCC(=O)N2Cc2ccccc2)cc1	aSyn UTR act -62
CN(C)C(CNC(=O)c1ccc2ccccc2c1)c1ccco1 (configuration not stated)	aSyn UTR act -62
O=C(N/N=C/c1cccc(NC(=O)c2ccc(Cl)cc2)c1)c1cccc(O)c1	aSyn UTR act -68.1
O=C(N/N=C/c1ccc[nH]1)c1ccc(Cl)cc1	aSyn UTR act -121.0
Cc1nc(NC(=O)C23CC4CC(CC(C4)C2)C3)sc1Cc1ccc2c(c1)OCO2	aSyn UTR act -184
CCN(CC)CCCNc1nc2cc(OC)c(OC)cc2c2nc(-c3cccnc3)nn12	aSyn UTR act -79.5
CNC[C@@H](CC1CCCCC1)NC[C@H](CC(C)C)NCCc1cccc(C(F)(F)F)c1	none
Nc1nc(Cl)nc2c1ncn2C1CC(O)C(CO)O1 (configuration not stated)	none
Cc1ccc(O)c(/C=N/NC(=O)Cc2ccc(Cl)cc2)c1	none
N/C(=N\OC(=O)COc1ccc2ccccc2c1Br)c1ccncc1	aSyn UTR act -92
O=C(NCC1CCCO1)C(=O)c1c[nH]c2ccccc12 (configuration not stated)	aSyn UTR act -73
CCC1CCCCN1S(=O)(=O)c1ccc(C(=O)Nc2nnc(-c3ccccc3Cl)o2)cc1 (configuration not stated)	none
COc1ccc2nc(NC(=O)c3cccnc3SC)sc2c1	aSyn UTR act -130
Cc1nnc(SCc2nc3ccccc3s2)n1N	aSyn UTR act -145.1
CC1CCN(c2ccc(NC(=O)Cc3ccccc3)cc2)CC1	aSyn UTR act -82.5
CCN(CC)c1ccc(/C=N/N2CCOCC2)c(O)c1	aSyn UTR act -157.1
CC1(C)CC(=O)c2sc(NC(=O)c3ccccc3)nc2C1	aSyn UTR act -78.4
CN(C)/C=C1\N=C(c2ccc3c(c2)OCO3)OC1=O	aSyn UTR act -116
Cc1ccc(-c2nc3ccccn3c2NCc2ccc3c(c2)OCO3)cc1	aSyn UTR act -163
O=C(CCc1nnc(CCCc2ccccc2)o1)NC(C1CC1)C1CC1	aSyn UTR act -146
O=[N+]([O-])/C=C/c1cn(Cc2ccc(Cl)cc2)c2ccccc12	none
COCc1cc(CN2CCCC2)c(O)c2ncccc12	none
O=C(Nc1ccn(-c2ccccc2)n1)c1ccccc1Br	aSyn UTR act -161
O=C(c1ccccc1-c1nc(-c2ccc(Cl)cc2)no1)N1CCCC1	aSyn UTR act -251
Cc1ccsc1/C=N/N=C/c1sccc1C	aSyn UTR act -181
Cc1cccc(N(C)C(=O)c2cc3cc4ccc(C)cc4nc3o2)c1	aSyn UTR act -605
Cc1ccc(C(=O)NCCCc2ccccc2)c(C)c1	aSyn UTR act -129.3
O=C(Nc1nnc(SCc2ccc(F)cc2)s1)c1ccccn1	none
COc1ccc(C(=O)n2c(N)nc3ccccc32)cc1OC	aSyn UTR act -177.0
Cc1ccc2nsnc2c1S(=O)(=O)N(CCO)Cc1cc2cc3c(cc2[nH]c1=O)OCCO3	aSyn UTR act -90
C=CCN1C=CC(=C/C=C(/C#N)C(=O)OCC)C=C1	aSyn UTR act -137.7
CN(C)S(=O)(=O)c1cccc(NC(=O)/C=C/c2ccccc2[N+](=O)[O-])c1	aSyn UTR act -65
O=C(NC(=S)NCCc1ccccc1)c1ccccc1	aSyn UTR act -115
Cn1c(N/N=C/c2cc3ccccc3nc2Cl)nc2ccccc21	aSyn UTR act -127.0
Nc1c2c(nc3sc4c(c13)CCCC4)-c1ccccc1CC2	aSyn UTR act -75
CN(C)c1ccc(/C=N/NC(=O)c2ccnn2C)cc1	aSyn UTR act -110
COc1ccc2c(c1)O/C(=C\c1ccccc1C)C2=O	aSyn UTR act -131
Cc1ccc(NC(=O)COC(=O)c2cccc3c2C(=O)c2ccccc2C3=O)c(C)c1	none
CCOC(=O)N1CCN(c2nc(-c3ccc(OC)cc3)no2)CC1	aSyn UTR act -88
Cc1cccc(NC(=O)c2cc(-c3ccc(C)s3)nc3ccccc23)n1	aSyn UTR act -93.3
COc1ccc(C(=O)NCCOc2ccccc2Cl)c(OC)c1OC	aSyn UTR act -154
O=C(Cc1c(Cl)cccc1Cl)OCc1ccccn1	aSyn UTR act -124
COc1ccc(N)cc1-n1c(C)ccc1C	aSyn UTR act -117.9
Oc1c(-c2cc(-c3ccco3)[nH]n2)ccc2ccccc12	aSyn UTR act -170
c1ccc(CSc2ncnc3c2cnn3-c2ccccc2)cc1	aSyn UTR act -142
COc1ccc(C2=Nn3c(nnc3-c3ccncc3)SC2)cc1OC	none
CSc1ccc(NC(=O)Nc2cccn(Cc3ccccc3F)c2=O)cc1	aSyn UTR act -76
O=[N+]([O-])c1cc([N+](=O)[O-])c(Oc2cccc(Cl)c2Cl)cc1NN1CCCCC1	none
COc1cc2c(cc1NC(=O)CN1CCN(S(=O)(=O)c3ccccc3F)CC1)oc1ccccc12	aSyn UTR act -91
O=C(Nc1ccc(Cc2ccncc2)cc1)c1ccc([N+](=O)[O-])o1	aSyn UTR act -150
COc1ccc(-c2nc(C#N)c(NCCc3ccccc3)o2)cc1	aSyn UTR act -145.8
COc1ccccc1Nc1nc(Cl)c(C=O)s1	aSyn UTR act -104

Compound activity (PubChem)
